± gives the standard deviation of the averaged measurements.
Assays:
IMR-90 = assay: relative cell viability (ATPlite) vs untreated control (fraction); higher = less toxic; conditions: 1 µM; 72 h
K562 [1] = assay: as above; conditions: 1 µM; 72 h
K562 [2] = assay: relative cell viability (ATPlite) vs untreated control, with imatinib (fraction); higher = less toxic; conditions: 1 µM; 72 h; imatinib 0.125 µM

Row | SMILES | relative cell viability (IMR-90) | relative cell viability (K562 [1]) | relative cell viability (K562 [2])
1 | O=S(=O)(c1c(O)c(Cl)cc(Cl)c1Cl)c1c(O)c(Cl)cc(Cl)c1Cl [p38 MAP Kinase Inhibitor IV] | 0.988 ± 0.073 | 0.813 ± 0.076 | 0.762 ± 0.026
2 | O=[N+]([O-])/C=C/c1ccc2c(c1)OCO2 [Syk Inhibitor III] | 0.932 ± 0.087 | 0.819 ± 0.063 | 0.753 ± 0.033
3 | O=C1NC(=O)c2c1c1c3ccccc3n3c1c1c2c2ccccc2n1[C@H]1CC[C@@H]3O1 | 1.04 ± 0.092 | 0.872 ± 0.058 | 0.797 ± 0.069
4 | COC(=O)[C@]1(O)C[C@@H]2O[C@@]1(C)n1c3ccccc3c3c4c(c5c6ccccc6n2c5c31)C(=O)NC4 [K-252a, Nocardiopsis sp.] | 0.668 ± 0.06 | 0.305 ± 0.26 | 0.363 ± 0.26
5 | CC(C)(C)c1cc(C=C(C#N)C#N)cc(Br)c1O | 0.962 ± 0.047 | 1 ± 0.12 | 0.847 ± 0.017
6 | COc1ccc2c(c1)/C(=C/c1cnc[nH]1)C(=O)N2 | 1.31 ± 0.26 | 0.907 ± 0.17 | 0.881 ± 0.08
7 | NC(=NN=Cc1ccc(-c2cccc([N+](=O)[O-])c2)o1)N[N+](=O)[O-] [ERK Inhibitor III] | 1.01 ± 0.12 | 0.937 ± 0.079 | 0.775 ± 0.053

From the supplement of paper PMC4100887
